Among the data in PubChem BioAssay are composite z-score, composite Z-score and z-score values, retold here.

Activity calls are given as the source filed them.

Assay [1] addresses Albumin (Bos taurus) (UniProt P02769). Description: compounds binding labelled BSA control protein – biochemical, small-molecule microarray, Alexa647 label, 635/667 nm fluorescence, artefact control for SMM control protein annotation, profiling panel (AID 1118).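 Further: score merges 667 nm emission intensity and signal-to-noise per printed compound spot.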 As to conditions: BSA-A647 binding, fluorescence 635 nm, higher = more signal.
A short description of assay [2]: probe aXIP binding to arrayed compounds – biochemical, NeuroSMM set, 635/667 nm fluorescence, primary screen (AID 1119).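 Further: probe is the protein aXip251-270 applied at 1 µg/mL to compound-printed slides; binding of probe to printed compounds measured as 667 nm fluorescence plus signal to noise.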 As to conditions: small-molecule microarray, higher = more signal, called active from +8 up or from −8 down.
Assay [3] is described as follows: probe aNOTCH3 binding on compound microarray – biochemical, small-molecule microarray, 635/667 nm fluorescence, primary screen (AID 1120).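 Further: probe is a biotin-tagged antibody raised against NOTCH3 rather than NOTCH3 protein; score merges spot fluorescence near 667 nm with spot signal to noise.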 As to conditions: higher = more signal.
Assay [4] is described as follows: probe aNOTCH2 binding on compound microarray – biochemical, small-molecule microarray, 635/667 nm fluorescence, primary screen (AID 1121).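 Further: score merges feature fluorescence read at 667 nm with its signal to noise.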 As to conditions: higher = more signal.
For assay [5], the target named is Carbonic anhydrase 2 (Homo sapiens) (UniProt P00918). Put plainly: compounds binding carbonic anhydrase 2 – biochemical, small-molecule microarray, Alexa647-labelled CAII, profiling panel (AID 1122). The conditions noted are these: CAII-A647 binding fluorescence, higher = more signal.
Assay [6] can be described thus: COS7 lysate on small-molecule microarray, probe aHis, 635 nm (AID 1123).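 Further: z-score combines 667nm fluorescence intensity with signal-to-noise per printed compound spot.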 The conditions noted are these: COS7 cell lysate, fluorescence, higher = more signal.
Assay [7] in a line: probe aLAP1 signal on lysate-treated microarray – cell lysate, small-molecule microarray, COS7 lysate, primary screen (AID 1124).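 Further: lysate comes from COS7 cells expressing LAP1 and is applied at 0.3 µg/mL; score merges spot fluorescence near 667 nm with signal-to-noise over triplicate slides.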 The conditions noted are these: probe aLAP1, fluorescence, higher = more signal.
For assay [8], the system named is Sam68 (KHDRBS1). Description: compounds binding KHDRBS1 protein – biochemical, small-molecule microarray, 635 nm fluorescence, primary screen (AID 1125).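 Further: score merges 667 nm channel intensity with signal to noise over triplicate slides.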 As to conditions: higher = more signal.
The test system of assay [9] is Chordin-like protein 2 (CHRDL2). Description: compounds binding chordin-like 2 – biochemical, small-molecule microarray, 635 nm fluorescence, primary screen (AID 1126).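 Further: printed compound slides probed with Chrdl2 protein at 4 µg/mL for 1 h at 4 C; score merges 667 nm emission intensity with signal to noise over three replicate slides.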 The conditions noted are these: fluorescence 635 nm, higher = more signal.
Assay [10] has as its target Concanavalin-A (Canavalia ensiformis) (UniProt P02866). Description: compounds binding concanavalin A lectin – biochemical, small-molecule microarray, Alexa647 label, 635 nm, artefact control for SMM control protein annotation, primary screen (AID 1127).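 Further: z combines 667 nm emission intensity with signal-to-noise across three replicate slides.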 As to conditions: ConA-A647 binding fluorescence, higher = more signal.
A short description of assay [11]: compounds binding Alexa647 anti-His antibody – biochemical, small-molecule microarray, 635 nm fluorescence, artefact control for SMM control protein annotation, primary screen (AID 1128).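 Further: score merges feature fluorescence with signal-to-noise for each printed compound spot.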 As to conditions: higher = more signal.
For assay [12], the system named is Human papillomavirus type 1a E7 protein (residues 1-88). Put plainly: HPV1a E7 small-molecule binders, primary screen, biochemical, small-molecule microarray, residues 1-88, 635 nm (AID 1129). The conditions noted are these: small-molecule microarray binding, fluorescence 635 nm; higher = more signal.
The target of assay [13] is Focal adhesion kinase 1 (Homo sapiens) (UniProt Q05397). Put plainly: PTK2 protein binding on printed compound slides – biochemical, small-molecule microarray, 635/667 nm fluorescence, BSA, DTT, primary screen (AID 1130).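 Further: composite of spot emission at 667 nm and signal to noise over triplicate slides.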 As to conditions: 635 nm fluorescence, higher = more signal.
Sequence of Focal adhesion kinase 1 (Homo sapiens) (Q05397 whole entry, looked up): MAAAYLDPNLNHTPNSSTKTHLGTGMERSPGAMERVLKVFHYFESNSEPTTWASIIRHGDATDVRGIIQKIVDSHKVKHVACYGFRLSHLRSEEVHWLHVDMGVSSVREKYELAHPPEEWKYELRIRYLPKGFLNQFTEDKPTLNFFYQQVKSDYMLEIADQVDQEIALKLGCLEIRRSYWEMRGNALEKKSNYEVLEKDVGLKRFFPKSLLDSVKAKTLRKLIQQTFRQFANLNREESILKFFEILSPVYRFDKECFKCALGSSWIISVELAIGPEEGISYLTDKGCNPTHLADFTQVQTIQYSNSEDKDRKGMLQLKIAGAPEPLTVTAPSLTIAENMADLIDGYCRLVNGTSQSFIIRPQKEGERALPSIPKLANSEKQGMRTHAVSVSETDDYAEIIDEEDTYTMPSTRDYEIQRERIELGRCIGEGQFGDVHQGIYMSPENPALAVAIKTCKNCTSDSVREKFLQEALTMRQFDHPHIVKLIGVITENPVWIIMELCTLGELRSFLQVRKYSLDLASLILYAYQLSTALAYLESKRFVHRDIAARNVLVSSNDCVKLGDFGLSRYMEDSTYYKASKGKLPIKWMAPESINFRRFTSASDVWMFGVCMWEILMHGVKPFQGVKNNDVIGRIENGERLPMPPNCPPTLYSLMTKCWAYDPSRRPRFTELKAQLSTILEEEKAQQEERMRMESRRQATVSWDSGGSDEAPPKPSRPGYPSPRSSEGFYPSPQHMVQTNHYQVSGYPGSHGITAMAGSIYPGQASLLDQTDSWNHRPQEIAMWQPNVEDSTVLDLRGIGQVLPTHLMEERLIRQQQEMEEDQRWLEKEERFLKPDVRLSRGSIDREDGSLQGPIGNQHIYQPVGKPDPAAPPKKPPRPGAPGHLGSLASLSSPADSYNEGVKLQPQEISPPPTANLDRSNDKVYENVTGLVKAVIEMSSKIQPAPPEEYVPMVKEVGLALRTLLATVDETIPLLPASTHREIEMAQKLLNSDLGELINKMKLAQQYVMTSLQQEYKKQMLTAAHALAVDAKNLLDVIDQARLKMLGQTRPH
Assay [14] deals with Fibrinogen (Alexa647-labelled). Put plainly: Alexa647-fibrinogen binding to printed small molecules – biochemical, small-molecule microarray, 635/667 nm fluorescence, artefact control for SMM control-protein annotation, profiling panel (AID 1131).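 Further: z-score merges 667 nm fluorescence with per-spot signal-to-noise over triplicate slides.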 As to conditions: fibrinogen-A647 binding fluorescence, higher = more signal.
The target of assay [15] is Follistatin (Homo sapiens) (UniProt P19883). Description: FST protein binding to printed compounds – biochemical, small-molecule microarray, 635/667 nm fluorescence, primary screen (AID 1132). As to conditions: 635 nm fluorescence, higher = more signal.
Sequence of Follistatin (Homo sapiens) (P19883 whole entry, looked up): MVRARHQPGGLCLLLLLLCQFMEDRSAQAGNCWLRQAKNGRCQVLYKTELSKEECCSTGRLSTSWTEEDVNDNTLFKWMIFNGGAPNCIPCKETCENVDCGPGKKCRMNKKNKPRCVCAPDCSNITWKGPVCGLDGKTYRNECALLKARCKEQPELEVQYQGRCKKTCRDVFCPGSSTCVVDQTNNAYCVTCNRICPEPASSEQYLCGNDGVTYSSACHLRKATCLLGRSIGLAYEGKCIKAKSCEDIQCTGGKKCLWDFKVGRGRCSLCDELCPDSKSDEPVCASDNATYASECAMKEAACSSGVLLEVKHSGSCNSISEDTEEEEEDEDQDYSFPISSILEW
The target in assay [16] is Fibroblast growth factor 2 (Homo sapiens) (UniProt P09038). Description: basic fibroblast growth factor binding to printed compounds – biochemical, small-molecule microarray, 635/667 nm fluorescence, primary screen (AID 1133). As to conditions: FGF2, fluorescence 635/667, higher = more signal.
Sequence of Fibroblast growth factor 2 (Homo sapiens) (P09038 whole entry, looked up): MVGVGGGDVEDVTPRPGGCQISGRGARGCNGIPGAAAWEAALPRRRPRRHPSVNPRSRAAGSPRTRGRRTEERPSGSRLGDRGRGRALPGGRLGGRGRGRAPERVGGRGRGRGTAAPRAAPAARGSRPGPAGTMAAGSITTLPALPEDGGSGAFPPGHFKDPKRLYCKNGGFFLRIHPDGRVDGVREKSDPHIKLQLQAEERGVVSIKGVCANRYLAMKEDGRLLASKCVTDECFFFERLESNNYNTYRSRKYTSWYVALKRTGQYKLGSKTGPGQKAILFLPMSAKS
Assay [17] is described as follows: JC-1 mitochondrial potential readout, lung cancer cells – cell-based, A549, JC-1 fluorescence, basal, 24 h, 100 nL, profiling panel (AID 1138).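 Further: A549 lung adenocarcinoma cells under basal conditions with no added stimulus; test concentration not given here.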 As to conditions: higher = more signal.
For assay [18], the system named is Lefty1. Description: Lefty1 protein binding to printed compounds – biochemical, small-molecule microarray, 635/667 nm fluorescence, primary screen (AID 1139). The conditions noted are these: fluorescence 635/667, higher = more signal.
In assay [19] the test system is wheat germ agglutinin (Triticum aestivum), Alexa647-labelled. Description: Alexa647-WGA lectin binding to printed small molecules – biochemical, small-molecule microarray, 635/667 nm fluorescence, artefact control for SMM control-protein annotation, profiling panel (AID 1140).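 Further: score merges 667 nm feature emission with signal to noise over triplicate slides.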 The conditions noted are these: WGA-A647 binding, 635 nm fluorescence, higher = more signal.

Assay [20] addresses Luciferin 4-monooxygenase (Photinus pyralis) (UniProt P08659). Put plainly: inhibition of purified Photinus pyralis luciferase – biochemical, luminescence, purified enzyme, 2006 set, primary screen (AID 1141).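 Further: cell-free assay with purified firefly luciferase at 100 ng per well in PBS; test concentration not given here.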 The conditions noted are these: purified firefly luciferase, SteadyGlo luminescence, 30 min; higher = more signal, called active from +8 up or from −8 down.

Sequence of Luciferin 4-monooxygenase (Photinus pyralis) (P08659 whole entry, looked up): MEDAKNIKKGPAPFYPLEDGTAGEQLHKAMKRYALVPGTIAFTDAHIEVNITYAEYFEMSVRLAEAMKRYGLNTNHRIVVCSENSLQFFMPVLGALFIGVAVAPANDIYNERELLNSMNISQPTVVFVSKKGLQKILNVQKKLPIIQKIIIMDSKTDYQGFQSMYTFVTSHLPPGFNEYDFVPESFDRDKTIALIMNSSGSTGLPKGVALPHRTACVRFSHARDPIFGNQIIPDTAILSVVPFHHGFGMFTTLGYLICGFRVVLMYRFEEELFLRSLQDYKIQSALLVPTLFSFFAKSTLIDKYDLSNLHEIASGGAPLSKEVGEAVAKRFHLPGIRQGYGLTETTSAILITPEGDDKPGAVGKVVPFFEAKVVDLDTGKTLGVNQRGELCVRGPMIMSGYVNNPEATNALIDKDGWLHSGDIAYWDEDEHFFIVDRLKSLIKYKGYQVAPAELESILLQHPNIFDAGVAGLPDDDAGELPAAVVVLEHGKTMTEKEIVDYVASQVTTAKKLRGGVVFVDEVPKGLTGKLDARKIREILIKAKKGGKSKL
Sequence of Concanavalin-A (Canavalia ensiformis) (P02866 whole entry, looked up): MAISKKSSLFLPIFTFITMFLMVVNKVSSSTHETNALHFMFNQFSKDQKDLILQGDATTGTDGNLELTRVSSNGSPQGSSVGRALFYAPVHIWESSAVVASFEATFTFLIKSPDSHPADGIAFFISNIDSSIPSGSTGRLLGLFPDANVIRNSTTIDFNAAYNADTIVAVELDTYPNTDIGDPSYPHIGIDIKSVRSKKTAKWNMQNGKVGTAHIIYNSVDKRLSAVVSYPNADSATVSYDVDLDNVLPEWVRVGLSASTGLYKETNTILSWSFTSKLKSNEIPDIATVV
Sequence of Albumin (Bos taurus) (P02769 whole entry, looked up): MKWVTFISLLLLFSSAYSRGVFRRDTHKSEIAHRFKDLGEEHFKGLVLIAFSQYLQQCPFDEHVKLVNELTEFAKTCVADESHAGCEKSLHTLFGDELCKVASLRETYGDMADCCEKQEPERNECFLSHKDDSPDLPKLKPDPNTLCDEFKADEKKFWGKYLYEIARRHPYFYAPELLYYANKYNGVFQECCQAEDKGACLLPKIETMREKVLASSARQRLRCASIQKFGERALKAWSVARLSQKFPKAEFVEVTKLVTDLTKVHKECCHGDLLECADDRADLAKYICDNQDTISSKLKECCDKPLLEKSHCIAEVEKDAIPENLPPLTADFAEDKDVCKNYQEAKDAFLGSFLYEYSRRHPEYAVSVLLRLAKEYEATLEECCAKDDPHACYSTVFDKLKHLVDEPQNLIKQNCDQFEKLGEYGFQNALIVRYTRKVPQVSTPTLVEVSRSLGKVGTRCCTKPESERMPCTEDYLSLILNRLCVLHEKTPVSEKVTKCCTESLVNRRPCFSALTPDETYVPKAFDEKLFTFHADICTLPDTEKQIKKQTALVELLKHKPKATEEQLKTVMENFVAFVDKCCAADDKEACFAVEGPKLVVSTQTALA

Consider `CCCC[C@@H]1C[C@H]1[C@@H](NC(=O)c1ccccc1)c1ccc(-c2ccccc2)cc1`, for which the composite z-score in assay [1] is 0.891; in assay [3], -0.0647; in [4] it was -0.128; in assay [5] it was 0.498; in assay [6] it was 1.17; in [7], -0.146. The composite z-score is 0.893 in assay [8]; -0.995 in [9]; 0.147 in assay [10]; 0.676 in assay [11]; 0.818 in assay [12]; -0.0867 in assay [13]. Further, the composite z-score was 0.46 in assay [14]; 0.203 in [15]; -0.368 in assay [16]; -0.26 in [18]; 0.348 in assay [19]. The composite Z-score in [2] is -0.0708 (inactive). Besides, the results for the z-score in assay [17] and in assay [20] were -0.232 and 0.0434 (inactive), respectively.

As for `C=C(CCCC)C(=O)CC[C@@H](OC(=O)c1ccccc1-c1ccccc1C(=O)O)c1ccc(CO)o1`, the composite z-score is 0.26 in assay [1]; 0.135 in assay [3]; -0.0028 in [4]; 0.549 in [5]; 0.413 in assay [6]; 0.941 in assay [7]. In addition, the composite z-score in assay [8] is 1.18; in assay [9], 0.593; in [10], 0.786; in [11] it was 0.39; in [12], 1.1; in assay [13] it was -0.248. The composite z-score in [14] was determined as 0.294; in [15] it was 1.3; in assay [16], 1.31; in assay [18] it was 1.38; in assay [19], 0.445. Further, the composite Z-score in assay [2] is -0.27 (inactive). The z-score was 0.31 in [17] and -3.84 (inactive) in [20].

Consider `O=C1OCC=C[C@H]2OC34C=CCN(Cc5ccccc5)C(=O)[C@H]3N(CCCO)C(=O)[C@@H]4[C@@H]12` (stereo not given in full), for which the composite z-score was 0.792 in assay [1]; 0.577 in [3]; 0.0753 in [4]; 0.786 in assay [5]; 3.07 in assay [6]; 1.08 in assay [7]. Besides, the composite z-score in assay [8] is 0.89; in assay [9], -0.888; in [10] it was 0.226; in assay [11], 2.26; in assay [12] it was 0.374; in assay [13], 1.14. The composite z-score was -0.827 in assay [14]; 0.397 in assay [15]; -0.56 in [16]; 1.12 in [18]; -0.0711 in assay [19]. Further, the composite Z-score in assay [2] is 2.97 (inactive). Moreover, the z-score in [17] is -0.63; in [20], -0.241 (inactive).

As for `C=C(CCCC)/C(=C/C[C@@H](OC(=O)c1ccncc1)c1ccc(CO)o1)c1cc(C(=O)OC)ccc1OC`, the composite z-score is 0.662 in [1]; 0.0897 in assay [3]; -0.0349 in assay [4]; 0.709 in assay [5]; 1.46 in assay [6]; 0.924 in assay [7]. Moreover, the composite z-score in assay [8] was 1.3; in assay [9], 0.422; in assay [10], 1.15; in assay [11] it was 1.94; in assay [12], 1.23; in assay [13], 0.129. The composite z-score stood at 0.889 in assay [14]; 1.16 in assay [15]; 0.622 in [16]; 1.57 in assay [18]; 1.18 in assay [19]. Moreover, the composite Z-score in assay [2] is 0.421 (inactive). Besides, the figures for the z-score in assay [17] and in assay [20] were -0.108 and -3.31 (inactive), respectively.

Take `C=CCC(OC(C)=O)[C@@H]1[C@@H](N(Cc2cc3ccccc3o2)C(=O)c2ccc(-c3ccccc3)cc2)c2cc(OCCCO)ccc2N1C(=O)Cc1ccc2ccccc2c1` (stereo not given in full): the composite z-score in [1] is -0.0043; in assay [3] it was -0.0716; in assay [4], -0.166; in [5], -0.127; in [6] it was 0.466; in [7], 0.255. The composite z-score is -0.156 in [8]; 0.213 in [9]; -0.136 in assay [10]; 0.708 in assay [11]; -0.321 in assay [12]; -0.0252 in [13]. For the same molecule, the composite z-score in assay [14] is 0.186; in assay [15], 0.386; in assay [16] it was -0.0741; in assay [18], -0.0934; in assay [19] it was 0.34. Besides, in [2], the composite Z-score was -0.12 (inactive). The values for the z-score in [17] and in assay [20] were 1.33 and -0.729 (inactive), respectively.
